Source: publication PMC7862700, “An all-to-all approach to the identification of sequence-specific readers for epigenetic DNA modifications on cytosine”

Experiments:
Test in all cases: DAPPL (digital affinity profiling via proximity ligation, sequencing); 10 mM Tris-HCl pH 7.5, 50 mM NaCl, 1 mM DTT, 4% glycerol, room temperature, 30 min; GST-TFs on glutathione beads, 16-mer random dsDNA library, 0.1% formaldehyde crosslink after washing; high values mean tight binding
Settings in all cases: protein: recombinant; tags: N-terminal GST; dsDNA, one strand shown
[1] = target: T1, ERF (Homo sapiens, UniProt P50548 1-548)
T1 sequence: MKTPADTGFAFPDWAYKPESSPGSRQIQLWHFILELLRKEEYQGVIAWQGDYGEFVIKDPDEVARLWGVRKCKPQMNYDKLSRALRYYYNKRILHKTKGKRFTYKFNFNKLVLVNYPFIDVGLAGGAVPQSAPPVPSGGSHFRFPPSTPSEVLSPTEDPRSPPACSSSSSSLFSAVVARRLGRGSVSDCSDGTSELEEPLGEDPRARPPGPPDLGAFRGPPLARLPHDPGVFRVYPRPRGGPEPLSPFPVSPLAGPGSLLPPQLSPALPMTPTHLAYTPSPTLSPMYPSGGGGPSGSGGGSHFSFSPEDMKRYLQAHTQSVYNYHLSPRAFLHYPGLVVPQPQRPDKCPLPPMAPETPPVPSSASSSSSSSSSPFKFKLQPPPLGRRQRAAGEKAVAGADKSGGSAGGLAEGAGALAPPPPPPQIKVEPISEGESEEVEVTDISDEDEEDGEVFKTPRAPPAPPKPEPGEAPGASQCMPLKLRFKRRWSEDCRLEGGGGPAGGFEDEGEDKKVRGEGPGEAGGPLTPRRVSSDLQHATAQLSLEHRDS
Summary of the method: (§1)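 Beads coated with glutathione captured GST-fused human transcription factors that had been expressed in yeast, and the factors were then given DNA barcodes and pooled with a tag-only sample. The pools were incubated with 200 nmole of a random double-stranded 16-mer DNA library in Tris/NaCl/DTT/glycerol buffer for 30 min at room temperature, washed, crosslinked with 0.1% formaldehyde and proximity-ligated with BsaI/T4 ligase at 37 °C for 1 h. PCR amplification and Illumina NextSeq500 sequencing came last. Binding signal is each hexamer's read frequency for a factor divided by its frequency for the tag-only sample.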

[2] = target: T2, ETV3L (Homo sapiens, UniProt Q6ZN32 1-361)
T2 sequence: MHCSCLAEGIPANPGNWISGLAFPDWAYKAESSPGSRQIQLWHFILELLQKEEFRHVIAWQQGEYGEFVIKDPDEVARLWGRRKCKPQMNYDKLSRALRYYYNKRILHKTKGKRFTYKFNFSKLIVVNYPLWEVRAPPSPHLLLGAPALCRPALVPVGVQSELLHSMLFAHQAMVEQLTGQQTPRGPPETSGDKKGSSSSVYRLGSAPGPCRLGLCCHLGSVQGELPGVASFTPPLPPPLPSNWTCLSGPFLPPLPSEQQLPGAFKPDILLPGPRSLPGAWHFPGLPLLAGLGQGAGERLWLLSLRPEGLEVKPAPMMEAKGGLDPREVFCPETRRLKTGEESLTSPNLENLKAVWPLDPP
Summary of the method: as §1

[3] = target: T3, ETS2 (Homo sapiens, UniProt P15036 1-469)
T3 sequence: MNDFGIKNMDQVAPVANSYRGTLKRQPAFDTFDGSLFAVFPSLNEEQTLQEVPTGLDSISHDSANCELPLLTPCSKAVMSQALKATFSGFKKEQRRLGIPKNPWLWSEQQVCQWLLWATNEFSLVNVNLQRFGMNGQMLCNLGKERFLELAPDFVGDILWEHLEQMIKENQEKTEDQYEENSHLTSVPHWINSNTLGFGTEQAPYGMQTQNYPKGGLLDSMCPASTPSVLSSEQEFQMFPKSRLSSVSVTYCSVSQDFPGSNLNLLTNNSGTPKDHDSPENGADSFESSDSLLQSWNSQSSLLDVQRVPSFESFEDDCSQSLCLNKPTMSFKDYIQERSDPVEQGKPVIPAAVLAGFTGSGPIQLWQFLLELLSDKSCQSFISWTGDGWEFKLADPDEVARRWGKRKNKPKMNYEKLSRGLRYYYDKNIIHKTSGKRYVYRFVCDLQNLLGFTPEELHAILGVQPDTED
Summary of the method: as §1

[4] = target: T4, SPDEF (Homo sapiens, UniProt O95238 1-335)
T4 sequence: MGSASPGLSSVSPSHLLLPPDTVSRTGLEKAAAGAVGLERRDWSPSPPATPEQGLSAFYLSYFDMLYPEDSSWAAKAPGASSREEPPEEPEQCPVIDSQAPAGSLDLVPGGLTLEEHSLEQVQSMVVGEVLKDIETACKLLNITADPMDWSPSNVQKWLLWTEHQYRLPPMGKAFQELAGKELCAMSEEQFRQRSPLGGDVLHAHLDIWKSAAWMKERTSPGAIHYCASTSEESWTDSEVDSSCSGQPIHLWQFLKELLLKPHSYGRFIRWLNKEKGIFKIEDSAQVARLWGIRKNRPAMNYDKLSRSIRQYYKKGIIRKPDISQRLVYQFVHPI
Summary of the method: as §1

[5] = target: T5, ETV7 (Homo sapiens, UniProt Q9Y603 1-341)
T5 sequence: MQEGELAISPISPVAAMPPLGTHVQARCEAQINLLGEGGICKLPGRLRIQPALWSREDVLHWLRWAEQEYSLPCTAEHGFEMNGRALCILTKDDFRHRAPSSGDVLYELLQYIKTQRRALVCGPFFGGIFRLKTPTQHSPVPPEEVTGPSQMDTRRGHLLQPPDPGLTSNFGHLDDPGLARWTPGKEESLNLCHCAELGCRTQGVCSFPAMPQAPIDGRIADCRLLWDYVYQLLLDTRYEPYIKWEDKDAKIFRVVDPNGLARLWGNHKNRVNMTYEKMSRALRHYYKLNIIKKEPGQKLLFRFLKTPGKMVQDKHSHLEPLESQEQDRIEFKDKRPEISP
Summary of the method: as §1

[6] = target: T6, ELF5 (Homo sapiens, UniProt Q9UKW6-2 1-255)
T6 sequence: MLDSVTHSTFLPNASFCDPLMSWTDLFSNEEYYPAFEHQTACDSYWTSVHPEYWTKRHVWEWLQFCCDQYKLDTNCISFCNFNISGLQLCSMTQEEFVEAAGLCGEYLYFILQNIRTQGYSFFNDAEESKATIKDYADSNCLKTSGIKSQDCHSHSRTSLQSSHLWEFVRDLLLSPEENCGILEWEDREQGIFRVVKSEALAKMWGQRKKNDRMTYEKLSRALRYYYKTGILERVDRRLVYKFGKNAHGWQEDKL
Summary of the method: as §1

[7] = target: T7, ETV3 (Homo sapiens, UniProt P41162-2 1-143)
T7 sequence: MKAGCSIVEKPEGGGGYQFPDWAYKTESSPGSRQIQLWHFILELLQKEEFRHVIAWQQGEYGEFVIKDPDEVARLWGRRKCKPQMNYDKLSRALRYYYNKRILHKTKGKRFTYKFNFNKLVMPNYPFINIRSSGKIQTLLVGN
Summary of the method: as §1

[8] = target: ETV6 (Homo sapiens, UniProt P41212 1-452)
Summary of the method: as §1

Sequence of ETV6 (P41212 whole entry): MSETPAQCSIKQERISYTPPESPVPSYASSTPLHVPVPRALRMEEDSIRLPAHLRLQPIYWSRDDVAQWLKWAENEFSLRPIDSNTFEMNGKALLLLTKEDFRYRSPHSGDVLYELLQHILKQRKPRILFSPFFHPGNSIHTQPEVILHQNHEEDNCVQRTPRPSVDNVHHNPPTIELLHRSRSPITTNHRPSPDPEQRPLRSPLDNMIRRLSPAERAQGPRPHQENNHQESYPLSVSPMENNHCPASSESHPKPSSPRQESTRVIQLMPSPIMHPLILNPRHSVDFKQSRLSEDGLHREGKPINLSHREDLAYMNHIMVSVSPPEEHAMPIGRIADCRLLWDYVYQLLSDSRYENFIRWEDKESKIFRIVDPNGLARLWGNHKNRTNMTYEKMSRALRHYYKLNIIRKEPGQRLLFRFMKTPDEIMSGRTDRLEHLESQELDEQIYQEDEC

Sequence	binding signal [1]	binding signal [2]	binding signal [3]	binding signal [4]	binding signal [5]	binding signal [6]	binding signal [7]	binding signal [8]
GTAACT	1.22 fold enrichment (6-mer frequency, TF over GST control)	1.28 fold enrichment (6-mer frequency, TF over GST control)	1.25 fold enrichment (6-mer frequency, TF over GST control)	1.2 fold enrichment (6-mer frequency, TF over GST control)	1.12 fold enrichment (6-mer frequency, TF over GST control)	1.24 fold enrichment (6-mer frequency, TF over GST control)	1.25 fold enrichment (6-mer frequency, TF over GST control)	1.25 fold enrichment (6-mer frequency, TF over GST control)
CAATCA	1.19 fold enrichment (6-mer frequency, TF over GST control)	1.2 fold enrichment (6-mer frequency, TF over GST control)	1.13 fold enrichment (6-mer frequency, TF over GST control)	1.07 fold enrichment (6-mer frequency, TF over GST control)	1.04 fold enrichment (6-mer frequency, TF over GST control)	1.1 fold enrichment (6-mer frequency, TF over GST control)	1.1 fold enrichment (6-mer frequency, TF over GST control)	1.16 fold enrichment (6-mer frequency, TF over GST control)
ATTTGT	1.34 fold enrichment (6-mer frequency, TF over GST control)	1.35 fold enrichment (6-mer frequency, TF over GST control)	1.36 fold enrichment (6-mer frequency, TF over GST control)	1.33 fold enrichment (6-mer frequency, TF over GST control)	1.34 fold enrichment (6-mer frequency, TF over GST control)	1.26 fold enrichment (6-mer frequency, TF over GST control)	1.4 fold enrichment (6-mer frequency, TF over GST control)	1.29 fold enrichment (6-mer frequency, TF over GST control)
CGACCG	1.17 fold enrichment (6-mer frequency, TF over GST control)	1.28 fold enrichment (6-mer frequency, TF over GST control)	1.22 fold enrichment (6-mer frequency, TF over GST control)	1.22 fold enrichment (6-mer frequency, TF over GST control)	1.13 fold enrichment (6-mer frequency, TF over GST control)	1.12 fold enrichment (6-mer frequency, TF over GST control)	1.12 fold enrichment (6-mer frequency, TF over GST control)	1.18 fold enrichment (6-mer frequency, TF over GST control)
TTCTGT	1.39 fold enrichment (6-mer frequency, TF over GST control)	1.42 fold enrichment (6-mer frequency, TF over GST control)	1.29 fold enrichment (6-mer frequency, TF over GST control)	1.15 fold enrichment (6-mer frequency, TF over GST control)	1.26 fold enrichment (6-mer frequency, TF over GST control)	1.29 fold enrichment (6-mer frequency, TF over GST control)	1.19 fold enrichment (6-mer frequency, TF over GST control)	1.38 fold enrichment (6-mer frequency, TF over GST control)
ACTGCC	1.4 fold enrichment (6-mer frequency, TF over GST control)	1.46 fold enrichment (6-mer frequency, TF over GST control)	1.29 fold enrichment (6-mer frequency, TF over GST control)	1.46 fold enrichment (6-mer frequency, TF over GST control)	1.34 fold enrichment (6-mer frequency, TF over GST control)	1.43 fold enrichment (6-mer frequency, TF over GST control)	1.46 fold enrichment (6-mer frequency, TF over GST control)	1.4 fold enrichment (6-mer frequency, TF over GST control)
CGCTTA	1.31 fold enrichment (6-mer frequency, TF over GST control)	1.3 fold enrichment (6-mer frequency, TF over GST control)	1.25 fold enrichment (6-mer frequency, TF over GST control)	1.3 fold enrichment (6-mer frequency, TF over GST control)	1.31 fold enrichment (6-mer frequency, TF over GST control)	1.19 fold enrichment (6-mer frequency, TF over GST control)	1.34 fold enrichment (6-mer frequency, TF over GST control)	1.11 fold enrichment (6-mer frequency, TF over GST control)
TATCAG	1.13 fold enrichment (6-mer frequency, TF over GST control)	1.11 fold enrichment (6-mer frequency, TF over GST control)	1.15 fold enrichment (6-mer frequency, TF over GST control)	1.26 fold enrichment (6-mer frequency, TF over GST control)	1.07 fold enrichment (6-mer frequency, TF over GST control)	1.06 fold enrichment (6-mer frequency, TF over GST control)	1.12 fold enrichment (6-mer frequency, TF over GST control)	1.12 fold enrichment (6-mer frequency, TF over GST control)
